The values below come from PubChem BioAssay.

The nature of assay [1]: antimalarial activity against Dd2 strain (AID 2302;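 active = growth inhibition above 50% at the single 2 µM test dose, taken to imply half-maximal potency below 2 µM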;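 also: 0% = DMSO untreated growth and 100% = chloroquine plus artemisinin killed control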). As to conditions: P. falciparum Dd2 in RBCs, LDH growth readout, 72 h; at 2 µM; active compounds read high.
Assay [2] can be described thus: HepG2 cytotoxicity, primary screen, cytotoxicity control for P. falciparum antimalarial project, cell-based, ATP luminescence (AID 2303;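 active = inhibition above 50%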;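 also: 0% = DMSO wells and 100% = digitonin-killed cells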). The following applies: HepG2 viability, 24-48 h, at 10 µM, active compounds read high.
Assay [3] addresses L-lactate dehydrogenase (Plasmodium falciparum (isolate CDC / Honduras)) (UniProt Q27743). In words: PfLDH activity inhibition – cell lysate, 3D7 strain, counter-screen for P. falciparum growth inhibition project (AID 2304).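 Also: 0% = vehicle and 100% = reference inhibitor.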 As to conditions: P. falciparum 3D7 crude extract, LDH APAD/NBT absorbance; at 2 µM; active compounds read high. In general terms: The purpose of a counterscreen is to sort out artefacts and off-target activity.

The nature of assay [4]: inhibition of 3D7 malaria parasite growth – strain 3D7 (AID 2306).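 Also: 0% = DMSO wells and 100% = chloroquine plus artemisinin control wells.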 As to conditions: P. falciparum 3D7 erythrocytic growth, LDH absorbance, 72 h; at 2 µM; active compounds read high.
In assay [5] the target is Calcium-dependent protein kinase 1 (Plasmodium falciparum (isolate 3D7)) (UniProt P62344). Kind of assay: PfCDPK1 kinase inhibitors, biochemical, TCAMS library (AID 1159585; cut-off not given, nearly all actives have IC50 up to about 0.98 µM;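 also: inhibitors leave more ATP so luminescence rises with inhibition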). The following applies: recombinant PfCDPK1, Kinase-Glo ATP depletion luminescence.
Sequence of Calcium-dependent protein kinase 1 (Plasmodium falciparum (isolate 3D7)) (P62344 whole entry, looked up): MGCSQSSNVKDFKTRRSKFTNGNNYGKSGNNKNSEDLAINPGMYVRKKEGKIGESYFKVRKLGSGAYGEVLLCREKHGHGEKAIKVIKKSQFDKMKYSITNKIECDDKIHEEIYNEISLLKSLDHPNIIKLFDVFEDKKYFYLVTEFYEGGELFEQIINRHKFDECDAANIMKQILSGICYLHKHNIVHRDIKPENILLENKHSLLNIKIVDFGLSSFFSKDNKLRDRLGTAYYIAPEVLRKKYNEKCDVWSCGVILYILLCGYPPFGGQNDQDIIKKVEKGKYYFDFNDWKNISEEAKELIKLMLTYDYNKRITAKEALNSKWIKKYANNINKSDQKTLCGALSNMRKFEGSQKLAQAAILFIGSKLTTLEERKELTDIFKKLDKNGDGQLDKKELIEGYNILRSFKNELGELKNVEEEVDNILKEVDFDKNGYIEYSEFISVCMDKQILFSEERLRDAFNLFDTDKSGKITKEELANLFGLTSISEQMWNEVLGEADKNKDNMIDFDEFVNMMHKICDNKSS
Assay [6] concerns the target Plasmodium falciparum protein kinase 6 (PK6, PF3D7_1337100) (UniProt Q8IDW1). In words: PfPK6 kinase inhibitors, biochemical, TCAMS library (AID 1159586). The following applies: recombinant PfPK6, Kinase-Glo ATP depletion luminescence. In general terms: In Kinase-Glo more light means more ATP remaining.
Assay [7] deals with Protein kinase 7 (PK7), Plasmodium falciparum 3D7 (PF3D7_0213400) (UniProt Q7YTF7). Kind of assay: inhibition of Plasmodium PK7 catalytic activity – biochemical, TCAMS antimalarial set, Kinase-Glo luminescence (AID 1159587). As to conditions: recombinant PfPK7, Kinase-Glo ATP depletion luminescence.
Sequence of Protein kinase 7 (PK7), Plasmodium falciparum 3D7 (PF3D7_0213400) (Q7YTF7 1-343): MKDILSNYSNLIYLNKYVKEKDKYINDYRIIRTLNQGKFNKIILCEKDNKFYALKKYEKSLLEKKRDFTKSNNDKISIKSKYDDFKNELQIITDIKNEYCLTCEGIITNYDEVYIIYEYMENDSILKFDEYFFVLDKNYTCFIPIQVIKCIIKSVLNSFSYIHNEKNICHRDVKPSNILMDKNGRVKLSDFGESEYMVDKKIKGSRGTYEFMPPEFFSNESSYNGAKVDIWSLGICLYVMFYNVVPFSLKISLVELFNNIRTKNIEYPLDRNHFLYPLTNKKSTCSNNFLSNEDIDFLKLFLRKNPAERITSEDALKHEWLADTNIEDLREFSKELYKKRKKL
The target in assay [8] is Calcium-dependent protein kinase 4 (Plasmodium falciparum (isolate 3D7)) (UniProt Q8IBS5). In words: PfCDPK4 kinase inhibitors, biochemical, TCAMS library (AID 1159588; cut-off not given, nearly all actives have IC50 up to about 0.91 µM). As to conditions: recombinant PfCDPK4, Kinase-Glo ATP depletion luminescence.
Sequence of Calcium-dependent protein kinase 4 (Plasmodium falciparum (isolate 3D7)) (Q8IBS5 whole entry, looked up): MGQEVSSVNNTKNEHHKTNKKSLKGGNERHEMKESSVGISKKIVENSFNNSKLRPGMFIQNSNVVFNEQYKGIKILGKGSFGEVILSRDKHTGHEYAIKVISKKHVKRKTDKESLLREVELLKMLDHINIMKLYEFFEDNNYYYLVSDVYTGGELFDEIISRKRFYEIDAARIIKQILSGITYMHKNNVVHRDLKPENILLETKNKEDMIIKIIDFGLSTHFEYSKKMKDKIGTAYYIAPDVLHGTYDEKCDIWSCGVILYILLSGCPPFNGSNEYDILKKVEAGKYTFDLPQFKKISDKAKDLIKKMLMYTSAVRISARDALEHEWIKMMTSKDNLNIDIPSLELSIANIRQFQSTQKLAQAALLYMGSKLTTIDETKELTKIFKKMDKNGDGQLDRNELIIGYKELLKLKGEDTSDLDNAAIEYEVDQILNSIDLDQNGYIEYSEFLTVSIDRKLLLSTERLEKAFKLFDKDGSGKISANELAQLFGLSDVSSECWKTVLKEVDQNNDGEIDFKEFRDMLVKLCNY

The structures appear in SMILES notation. Unmarked numbers belong to inactive results. For some of these results: Results with a measured potency or affinity are listed apart. Calls of active or inactive are those of the source. Unless noted, no rule for the calls is given here.

Sequence of Plasmodium falciparum protein kinase 6 (PK6, PF3D7_1337100) (Q8IDW1 1-305): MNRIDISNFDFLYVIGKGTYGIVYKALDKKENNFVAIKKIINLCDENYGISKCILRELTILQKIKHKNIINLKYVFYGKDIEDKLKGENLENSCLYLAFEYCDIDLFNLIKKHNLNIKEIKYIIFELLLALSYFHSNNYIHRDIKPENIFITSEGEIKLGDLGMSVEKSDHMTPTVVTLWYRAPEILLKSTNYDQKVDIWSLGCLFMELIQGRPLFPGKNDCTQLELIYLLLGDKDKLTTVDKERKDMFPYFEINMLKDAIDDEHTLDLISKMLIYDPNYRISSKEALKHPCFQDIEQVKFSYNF
Sequence of L-lactate dehydrogenase (Plasmodium falciparum (isolate CDC / Honduras)) (Q27743 whole entry, looked up): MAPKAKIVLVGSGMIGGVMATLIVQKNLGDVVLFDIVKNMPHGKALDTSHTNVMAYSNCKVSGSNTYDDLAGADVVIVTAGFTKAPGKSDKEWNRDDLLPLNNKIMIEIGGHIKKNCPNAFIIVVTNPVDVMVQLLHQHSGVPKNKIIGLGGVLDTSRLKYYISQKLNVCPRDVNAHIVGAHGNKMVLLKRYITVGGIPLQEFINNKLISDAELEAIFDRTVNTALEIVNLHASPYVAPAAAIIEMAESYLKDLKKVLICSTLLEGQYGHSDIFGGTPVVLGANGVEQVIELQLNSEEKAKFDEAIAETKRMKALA

As usually defined, the inhibition is the drop in the measured response relative to a control, in per cent. In the case of `CC(Nc1ccnc2cc(Cl)ccc12)c1ccc(S(N)(=O)=O)cc1` (stereo not given), the growth inhibition in assay [1] is 21%; in assay [4], 96% (active). The inhibition in assay [2] is 5%; in assay [3], 3%. In addition, the result in assay [5], in assay [6], in assay [7] and in assay [8] was inactive.

Turning to `CCN1CCC(NCc2ccc(-c3ccc(Cl)cc3)cc2)CC1`, the growth inhibition in assay [1] is 33%; in assay [4], 100% (active). The inhibition in assay [2] is 25%; in assay [3], -2%. The outcome in assay [5], in assay [6], in assay [7] and in assay [8] was inactive.

In the case of `CCOC(=O)c1ccc(NC(=O)Nc2cccc(-c3ccc(-c4nc5ccccc5[nH]4)cc3)c2)cc1`, the growth inhibition in assay [1] is 86% (active); in assay [4], 100% (active). Moreover, the inhibition in assay [2] was 54% (active); in assay [3], -2%. Also, the result in assay [5], in assay [6], in assay [7] and in assay [8] was inactive.

Consider `CS(=O)(=O)c1ccc(-c2cnc(N)c(-c3cccc(CO)c3)c2)cc1`, for which the results for the growth inhibition in assay [1] and in assay [4] were 51% (active) and 98% (active), respectively. For the same compound, the inhibition in assay [2] is -4%; in assay [3], 0%. The result in assay [5], in assay [6], in assay [7] and in assay [8] was inactive.

For `CC(=Nc1ccc(Cl)c(Cl)c1)N(C)C`, the growth inhibition is 0% in assay [1] and 98% (active) in assay [4]. The inhibition was -6% in assay [2] and 2% in assay [3]. Moreover, the outcome in assay [5], in assay [6], in assay [7] and in assay [8] was inactive.

Take `CCN1CCN(c2cc(C)c3cc(NC(=O)c4cccc(Cl)c4)ccc3n2)CC1`: the results for the growth inhibition in assay [1] and in assay [4] were 58% (active) and 100% (active), respectively. The inhibition in assay [2] was 4%; in assay [3], -4%. Further, the result in assay [5], in assay [6], in assay [7] and in assay [8] was inactive.

For `CCCN(CCC)C(=O)c1cc(C(=O)N[C@@H](Cc2ccccc2)[C@H](O)CNCc2cccc(OC)c2)cc(N2CCCCS2(=O)=O)c1`, the growth inhibition in assay [1] is 99% (active); in assay [4], 97% (active). In addition, the figures for the inhibition in assay [2] and in assay [3] were -1% and 4%, respectively. In addition, the result in assay [5], in assay [6], in assay [7] and in assay [8] was inactive.

With `Cc1nn(CC(C)C)c2sc(C(=O)Nc3nc(-c4ccccn4)cs3)cc12`, the growth inhibition in assay [1] is 67% (active); in assay [4], 96% (active). Besides, the inhibition in assay [2] was 29%; in assay [3], 1%. Further, the outcome in assay [5], in assay [6], in assay [7] and in assay [8] was inactive.

Take `COc1ccccc1N1CCN(C(C(=O)NCc2ccc3c(c2)OCO3)c2ccc(C)cc2)CC1` (stereo not given): the growth inhibition in assay [1] is 81% (active); in assay [4], 85% (active). In addition, the values for the inhibition in assay [2] and in assay [3] were 1% and 2%, respectively. Further, the outcome in assay [5], in assay [6], in assay [7] and in assay [8] was inactive.

Regarding `O=C(/C=C/c1ccc(Cl)c(Cl)c1)NCCCCCN1CCCN(C(=S)Nc2ccc(Cl)cc2)CC1`, the growth inhibition is 10% in assay [1] and 86% (active) in assay [4]. The figures for the inhibition in assay [2] and in assay [3] were 7% and -3%, respectively. The outcome in assay [5], in assay [6], in assay [7] and in assay [8] was inactive.

Turning to `CN1CCC(C(=O)Nc2ccc(-c3ccc(-c4nc5ccccc5[nH]4)s3)cc2)CC1`, the values for the growth inhibition in assay [1] and in assay [4] were 22% and 99% (active), respectively. The values for the inhibition in assay [2] and in assay [3] were 30% and 3%, respectively. Also, the outcome in assay [5], in assay [6], in assay [7] and in assay [8] was inactive.

For the compound `COc1ccccc1C1CCN(C2CCC(NC(=O)c3cc(-c4ccc(Cl)cc4)cs3)CC2)CC1` (stereo not given), the growth inhibition in assay [1] is 100% (active); in assay [4], 101% (active). The values for the inhibition in assay [2] and in assay [3] were 61% (active) and -1%, respectively. The result in assay [5], in assay [6], in assay [7] and in assay [8] was inactive.

On to `CN(C)CCCNCc1ccc(-c2ccc(CNCCc3ccccc3)cc2)cc1`, for which the growth inhibition in assay [1] is 87% (active); in assay [4], 100% (active). The inhibition was 61% (active) in assay [2] and 0% in assay [3]. The result in assay [5], in assay [6], in assay [7] and in assay [8] was inactive.

Regarding `COC(=O)c1cccc(CNCc2cccc(-c3cccc(-c4nc5ccc(F)cc5[nH]4)c3)c2)c1`, the growth inhibition was 52% (active) in assay [1] and 101% (active) in assay [4]. The values for the inhibition in assay [2] and in assay [3] were 27% and 1%, respectively. The outcome in assay [5], in assay [6], in assay [7] and in assay [8] was inactive.

With `CCCN(CCC)C(C)CCC(C)Nc1c2ccc(Cl)cc2nc2ccc(OC)cc12` (stereo not given), the figures for the growth inhibition in assay [1] and in assay [4] were 99% (active) and 101% (active), respectively. Further, the inhibition in assay [2] is 41%; in assay [3], 3%. For the same compound, the result in assay [5], in assay [6], in assay [7] and in assay [8] was inactive.

With `CCN(CC)CCNc1ccnc2[nH]c3ccc(I)cc3c12`, the growth inhibition in assay [1] is 95% (active); in assay [4] it was 100% (active). For the same compound, the inhibition was 14% in assay [2] and -1% in assay [3]. Further, the outcome in assay [5], in assay [6], in assay [7] and in assay [8] was inactive.

In the case of `O=C(NCc1cccnc1)C(c1cc2ccccc2o1)N1CCN(C(c2ccccc2)c2ccccc2)CC1` (stereo not given), the results for the growth inhibition in assay [1] and in assay [4] were 81% (active) and 95% (active), respectively. Also, the inhibition in assay [2] is 12%; in assay [3], 6%. Also, the outcome in assay [5], in assay [6], in assay [7] and in assay [8] was inactive.

On to `O=C(Nc1ccc(OCc2ccccc2)cc1)c1nc2ccccc2nc1Cl`, for which the growth inhibition in assay [1] is 95% (active); in assay [4] it was 96% (active). In addition, the figures for the inhibition in assay [2] and in assay [3] were 48% and 3%, respectively. In addition, the result in assay [5], in assay [6], in assay [7] and in assay [8] was inactive.

`COc1cc2c(c(Cl)c1OC)CCN(C(=O)C(F)(F)F)CC2c1ccccc1` (stereo not given): the growth inhibition in assay [1] and in assay [4] was 101% (active) each time. The inhibition was 7% in assay [2] and 8% in assay [3]. Also, the outcome in assay [5], in assay [6], in assay [7] and in assay [8] was inactive.

Take `CCOC(=O)CNC(=O)N(CCN(Cc1ccccc1)C(=O)NCC(=O)OCC)Cc1ccccc1`: the growth inhibition is -1% in assay [1] and 98% (active) in assay [4]. The results for the inhibition in assay [2] and in assay [3] were 9% and 5%, respectively. The result in assay [5], in assay [6], in assay [7] and in assay [8] was inactive.
